# Test results taken from PubChem BioAssay AID493170 (National Center for Advancing Translational Sciences (NCATS), 2011).
# Results filed as inconclusive are left out. Values without a mark were called inactive. Calls of active or inactive are those of the source. The call rests on the fitted dose curve; in most records, active means well fitted inhibition curve with a large enough effect; inconclusive means small, poorly fitted or top-dose-only effect, or effect the other way; inactive means flat fitted curve, though single readings scatter.
# Molecular target: Ubiquitin carboxyl-terminal hydrolase 2 (Homo sapiens) (UniProt O75604)
# Sequence (O75604 whole entry, looked up): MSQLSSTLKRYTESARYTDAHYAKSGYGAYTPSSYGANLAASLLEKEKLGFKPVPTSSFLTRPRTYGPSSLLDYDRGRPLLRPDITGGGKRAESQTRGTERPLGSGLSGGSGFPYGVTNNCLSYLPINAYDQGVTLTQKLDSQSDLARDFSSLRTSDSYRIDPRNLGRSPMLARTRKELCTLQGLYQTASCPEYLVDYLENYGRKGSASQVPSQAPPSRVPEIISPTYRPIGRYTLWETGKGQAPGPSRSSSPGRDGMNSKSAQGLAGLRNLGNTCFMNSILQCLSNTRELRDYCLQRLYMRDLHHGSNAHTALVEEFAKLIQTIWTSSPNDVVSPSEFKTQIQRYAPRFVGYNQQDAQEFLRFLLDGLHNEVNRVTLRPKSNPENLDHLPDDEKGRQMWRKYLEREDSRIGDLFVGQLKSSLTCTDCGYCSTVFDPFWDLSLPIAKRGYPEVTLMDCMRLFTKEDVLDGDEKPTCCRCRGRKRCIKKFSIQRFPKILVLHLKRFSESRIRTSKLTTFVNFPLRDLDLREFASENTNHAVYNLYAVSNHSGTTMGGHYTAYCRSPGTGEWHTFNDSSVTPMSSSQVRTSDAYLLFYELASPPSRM
# Experiment: Ub-rhodamine 110 based assay for inhibitors Ubiquitin-specific Protease USP2a; further: nearly all actives have a fitted effect of over 50% in size
# Details: USP2a Ub-rhodamine110 cleavage, fluorescence; series mostly up to 38.3 µM; activity change, negative = inhibition: at the top concentration
# How it was run: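 5 nM USP2a preincubated with compounds for 30 min at RT in 20 mM Tris-HCl pH 8.0, 2 mM CaCl2, 2 mM beta-mercaptoethanol, 0.05% CHAPS. Cleavage of 150 nM Ub-rhodamine 110 read kinetically (Ex 485/Em 531) for 7 min.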
# On the % scale 0 is the no-effect control and ±100 the full control effect; potency means the concentration at half of the fitted maximal effect.
SMILES,Potency,"activity change, negative = inhibition [%]"
CSc1ccc(NC(=O)CSc2nc3[nH]c(=O)cc(O)c3s2)cc1,5.62 µM (active),–
Cc1ccc(C2(C)NC(=O)N(CC(=O)c3ccc(Cl)s3)C2=O)cc1 (centres undefined),11.2 µM (active),–
O=C1N=c2ccccc2=C1c1sc(Nc2ccc(O)cc2)nc1O,7.94 µM (active),–
COCCn1c(CN(Cc2ccccc2)Cc2ccccc2)nc2c1c(=O)n(C)c(=O)n2C,–,-16.8
Cc1ccc(C(=O)Oc2coc(CSc3nnc(NC(=O)c4cccs4)s3)cc2=O)cc1,11.2 µM (active),–
N#Cc1c(-c2cccs2)nc(SCc2ccc(Cl)cc2)[nH]c1=O,10 µM (active),–
CC1CC(C)CN(C(=O)CSc2nnc(-c3ccc(Cl)cc3)o2)C1 (centres undefined),–,1.57
O=C(CNC(=O)C1CCCCC1)NC1=NCCS1,–,-7.26
Cc1cc(C)c2c(N=CN(C)C)c(C(=O)N3CCN(c4ncccn4)CC3)sc2n1,–,-2.46
Nc1ccc2nc(-c3ccc(N)c(Cl)c3)[nH]c2c1,–,-10.3
Cc1ccc(NC(=O)CSc2nnc(COc3ccc(C#N)cc3)n2-c2ccccc2)cc1C,–,-17
C[C@@H]1CN([C@@H](C)CO)C(=O)c2cc(NC(=O)CCC(F)(F)F)ccc2O[C@H]1CN(C)S(=O)(=O)c1ccc(Cl)cc1,–,-7.59
Cn1c2ccccc2c2nnc(SC3CCOC3=O)nc21 (centres undefined),–,1.37
O=C(NC1CCCCC1)C(c1ccco1)N(C(=O)c1csnn1)c1cccc(F)c1 (centres undefined),–,1.96
COc1cccc(NC(=O)Cc2ccccc2)c1,–,1.85
CC1Cc2ccccc2N1C(=O)Cn1c(=O)oc2cc(S(=O)(=O)NC3CCCC3)ccc21 (centres undefined),–,-25.2
O=C(/C=C1\NC2(CCCC2)Cc2ccccc21)C(=O)N/N=C/c1ccc(O)c(O)c1,7.94 µM (active),–
CCNC1=C(Cl)C(=O)c2ccccc2C1=O,–,-12.4
O=C(CSc1nc(O)cc(=O)n1-c1ccccc1)NC1CCCCC1,–,-15.7
CCCC(=O)Nc1ccc(N2CCN(C(=O)c3cc4ccccc4o3)CC2)cc1,–,-17.7
CCCn1nnc(NC(=O)c2cccc(OCC(C)C)c2)n1,–,-0.324
COC(=O)c1c(O)c2c([nH]c1=O)CCCC2,–,0.864
CC(NC(=O)COc1ccccc1-c1ccccc1)c1ccccc1 (centres undefined),–,-12.3
COc1ccc(/C=C2\SC(=O)N(CC(=O)Nc3cccc(C)c3)C2=O)cc1O,8.91 µM (active),–
